# High-throughput results as filed in PubChem.
# This is a sample that favours compounds with a hit; in the whole collection about 0.69% have one here.
# SUMO HTRF inh: inhibitors of human SUMOylation (UBC9); HTRF SUMOylation assay, SAE1/SAE2 + UBC9, in vitro; inhibition, % at 35 µM; actives 0.36% (n = 290,000); AID 2006; in the data active means inhibition above about 50%, passing the limit was not always enough; inconclusive means no clear call, values can overlap the other calls
# PERK inh: inhibitors of human PERK kinase; Q9NZJ5; CHO PERK-DD fusion, SEAP luminescence translation reporter; inhibition, % at 5.6 µM; actives 0.17% (n = 220,000);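 active means inhibition above the mean inhibition of all tested compounds plus 3 SD, set separately per screening campaign, cut at about 2.9% in these data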;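 further: PERK kinase domain activated by AP20187 dimerizer at 100 nM; 0% = DMSO with dimerizer and 100% = rapamycin at 8.4 µM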
# Redox H2O2 prof: compounds producing H2O2 with reducing agent – biochemical, NIH compound library profiling, artefact control for MLSCN library redox annotation, primary screen | actives 0.03% (n = 200,000) | activation, % at 10 µM | AID 878 | DTT-dependent redox cycling H2O2, phenol red/HRP absorbance; 100% = 100 µM peroxide control, 0% = buffer;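 active means activation of at least 50% relative to the plate's high and low controls in the primary single-dose screen; inactive means activation below 50%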;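 further: compound incubated with DTT at 0.8 mM final as the reducing agent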
# p97 inhibitor: inhibitors of human p97 ATPase; recombinant p97 ATPase, Kinase-Glo ATP luminescence, 3 h; inhibition, % at 8 µM; actives 0.42% (n = 220,000); AID 1481; in the data active means inhibition above about 15%;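 further: 0% = DMSO vehicle and 100% = wells lacking enzyme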
# Numbers without * were called inactive; ? = inconclusive; / = no result given.
SMILES,SUMO HTRF inh,PERK inh,Redox H2O2 prof,p97 inhibitor
CSCC(CO)NS(=O)(=O)c1ccc(C)cc1 (stereo not given),-10,2.9*,/,-2
Cc1ccc(S(=O)(=O)N(C)C)cc1NC(=S)Nc1cccc2ccccc12,92*,/,/,/
N#Cc1cc2c(=O)n3ccccc3nc2n(Cc2ccco2)c1=NC(=O)c1ccco1,52*,0,0,3
Oc1[nH]c2ccc(Br)cc2c1N=NC(=S)Nc1ccc(F)cc1,27,-3,/,3
Cc1ccc(-c2cc(C(=O)OC3CCOC3=O)c3ccccc3n2)c(C)c1 (stereo not given),8,2.9*,0,0
O=C(CN1C(=O)/C(=C2\SC(=S)N(CCS(=O)(=O)O)C2=O)c2ccccc21)Nc1cccc(Br)c1,56*,/,/,/
Cc1ccc(C2=NC(=O)/C(=C/c3cc(O)c(O)c(Br)c3)S2)cc1,45,1,0,31*
S=C(Nc1ccc2cn[nH]c2c1)Nc1ccccc1Cl,88*,2,0,7
C(=N\Nc1ncnc2sc3c(c12)CCC3)/c1ccncc1,30,-1,-4,-5
CC(OC(=O)CCOc1ccccc1)C(=O)Nc1ccc(Cl)cn1 (stereo not given),8,/,/,/
Nc1c(N)c2ccccc2oc1=O,-3,1,0,-1
O=C(Nc1nnc(-c2ccccc2)o1)c1nc2ccccc2s1,74*,/,/,/
O=C(NN1C(=O)/C(=C/C=C/c2ccccc2)SC1=S)c1ccncc1,6,1,0,6
COc1ccc(NC(=O)N(CCCN(C)C)Cc2cc3cc(OC)ccc3[nH]c2=O)cc1,-4,0,0,3
CC(=O)Nc1nonc1-c1ccccc1,14,3.2*,0,-2
CCc1c(C)c2cc(Cl)c(O)c(CN(C)C)c2oc1=O,51*,0,0,-4
COC(=O)c1cc(-c2ccc(S(=O)(=O)N3CCCCC3)cc2)c(C(F)(F)F)s1,-18,0,/,-5
COC/C=C/C1=CC2=CC(=O)C(C)(OC(=O)c3cnc4ccccc4n3)C(=O)C2=CN1c1ccc(CO)cc1 (stereo not given),58*,/,/,/
CN(CCO)c1nc(N)c2c(N)nc3c(c2c1C#N)CC(=O)N3C1CCCC1,101*,-1,0,7
O=C(/C=C/c1ccncc1)c1ccc(NC(=O)c2ccccc2F)cc1,70*,-1,1,11
C=CCNC(=S)/C(=C(\[O-])c1ccc(Cl)cc1)[n+]1ccccc1,-6,2,/,15*
CCc1ccccc1NC(=O)c1cccc(NC(=O)/C=C/c2ccco2)c1,16,0,0,1
CC(=O)N1CCN(S(=O)(=O)c2cccc(C(=O)Nc3nccs3)c2)CC1,-4,0,2,5
S=C(Nc1ccc(Cl)c(Cl)c1)NC1CCCCC1,-7,0,-4,2
CN1c2ccccc2C(C)(C)C12C=Nc1c(ccc3ccccc13)O2 (stereo not given),42,1,-4,-1
SMILES,SUMO HTRF inh,PERK inh,Redox H2O2 prof,p97 inhibitor
CCCCOC(=O)CSc1nnc(-c2cc(OC)c(OC)c(OC)c2)o1,2,1,1,2
CCN1C(=NCc2ccco2)N[C@@H](c2cccc(F)c2)C(C(=O)OC)=C1C,-11,/,/,/
NC(=O)CC(NC(=O)Cc1cccc2ccccc12)c1ccc(NCCc2ccccc2F)c([N+](=O)[O-])c1 (stereo not given),50*,/,/,/
CCCCCn1c(N)c(C#N)c2nc3ccccc3nc21,88*,-1,0,0
O=C(CSc1n[nH]c(-c2ccccn2)n1)Nc1ccccc1F,-25,/,/,/
Cc1cc(C(F)(F)F)nc(SCc2ccc(C(=O)O)o2)n1,21,2,0,9
Cc1cc(Br)c2c(c1)C1(OCCO1)C(=O)N2,6,/,/,/
c1cc(Nc2ncnc3sc4c(c23)CCC4)ccn1,54*,1,0,3
O=C(COc1ncnc2cc([N+](=O)[O-])ccc12)NC(=O)NC1CCCCC1,-7,0,0,0
CNc1nc(NCc2ccccc2)c2ccccc2n1,5,/,/,/
COCCCn1c(C(=O)N2CC(C)OC(C)C2)cc2c(=O)n3ccccc3nc21 (stereo not given),54*,/,/,/
CC(Nc1cc(N2CCCC2)ccc1[N+](=O)[O-])c1ccccc1 (stereo not given),22,2.9*,4,2
Cn1c(C(=O)NCC2CCCO2)cc2c(=O)n3ccccc3nc21 (stereo not given),53*,0,0,1
CN1C(=O)N(C)c2cccc3cccc1c23,8,/,/,/
COc1ccc(NC(=O)CCCn2c(=O)c3sccc3n(Cc3ccc(C)cc3C)c2=O)cc1,11,0,-1,-3
CCN(CC)C1CCN(C(=O)c2cc(COc3cccc4cccnc34)on2)C1 (stereo not given),18,/,/,/
Cc1ccc(N2CC(C(=O)Nc3cc(C)on3)CC2=O)cc1 (stereo not given),18,2.9*,2,3
CCOC(=O)c1c(C)[nH]c(C)c1C(=O)CSc1nnc(-c2cc(OC)c(OC)c(OC)c2)o1,30,3.2*,2,4
ClCC1=Nc2cccc3cccc(c23)N1,11,0,/,15*
Cc1nc(NCCc2ccc(Cl)cc2)c2nnn(Cc3ccccc3)c2n1,22,/,/,/
O=C(NCCc1ccccn1)c1cc(-c2cccc3ccccc23)nc2ccccc12,19,-1,1,3
CC(=O)N(\C=C/C=C/C=C1\Sc2ccccc2C1=O)c1ccccc1,69*,1,-1,2
COCCCn1c(=N)c(C(=O)NC2CCCCC2)cc2c(=O)n3ccccc3nc21,20,-1,0,-6
COc1cc(NC(=O)CN2CCN(CC(=O)Nc3ccccc3OC)CC2)cc(OC)c1,-3,/,/,/
COCCn1nnnc1C(c1cccs1)N1CCCC(C)C1 (stereo not given),-5,0,-1,2
SMILES,SUMO HTRF inh,PERK inh,Redox H2O2 prof,p97 inhibitor
CC(C)C(C(=O)O)N1C(=O)/C(=C/c2cccn2C)SC1=S (stereo not given),-2,1,0,-1
N#CC1=C(N)C(C#N)(C#N)[C@H](c2ccoc2)[C@H]2CN(Cc3ccccc3)CC=C12,62*,0,3,8
O=c1[nH]c(Nc2ccccc2)cc2ccccc12,84*,1,-1,8
NNC(=O)CNC(c1ccccc1)c1cc(Br)ccc1NC(=O)c1ccc(Br)cc1 (stereo not given),12,-1,0,10
NNC(=O)CNC(c1ccccc1)c1cc(Br)ccc1NC(=O)CCN1CCOCC1 (stereo not given),18,-1,2,19*
Cc1cccn2c(=O)c3cc(C(=O)N4COCC4(C)C)sc3nc12,18,0,-1,3
